From PubChem
Most compounds without a hit are left out; they make up all but 19% or so of the library.
TGFb inhibitor: blocks TGF-b signaling; HepG2 CAGA-GFP TGF-b/SMAD3 reporter, GFP fluorescence, 18 h; TGF-beta stimulated, 500 pg/mL final; Potency, µM (series often up to 46.1 µM), for the others: at the highest dose activity, negative = inhibition, actives largely listed as inhibitors; hit rate 1.2% among 410,000; AID 588855; further: potency means the concentration at half of the fitted maximal effect; on the % scale 0 is the no-effect control and ±100 the full control effect; nearly all actives have a fitted effect of over 65% in size
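Inhibition of TGF-beta-driven CAGA-GFP reporter expression in HEPG2 cells is measured by cellular GFP fluorescence after 18 h stimulation with 500 pg/mL recombinant TGF-beta in 1% FBS medium at 37 degrees C.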
TDP1 inh: blocks human tyrosyl-DNA phosphodiesterase 1 | Q9NUW8 | recombinant TDP1, AlphaScreen DNA substrate cleavage | Potency, µM (doses to about 130 µM), inactives show at the top dose activity change, negative = inhibition, hits mostly inhibitors | hit rate 0.28% among 350,000 | AID 485290; further: potency means the concentration at half of the fitted maximal effect; on the % scale 0 is the no-effect control and ±100 the full control effect; nearly all actives have a fitted effect of over 40% in size
Target sequence (Q9NUW8 whole entry, looked up): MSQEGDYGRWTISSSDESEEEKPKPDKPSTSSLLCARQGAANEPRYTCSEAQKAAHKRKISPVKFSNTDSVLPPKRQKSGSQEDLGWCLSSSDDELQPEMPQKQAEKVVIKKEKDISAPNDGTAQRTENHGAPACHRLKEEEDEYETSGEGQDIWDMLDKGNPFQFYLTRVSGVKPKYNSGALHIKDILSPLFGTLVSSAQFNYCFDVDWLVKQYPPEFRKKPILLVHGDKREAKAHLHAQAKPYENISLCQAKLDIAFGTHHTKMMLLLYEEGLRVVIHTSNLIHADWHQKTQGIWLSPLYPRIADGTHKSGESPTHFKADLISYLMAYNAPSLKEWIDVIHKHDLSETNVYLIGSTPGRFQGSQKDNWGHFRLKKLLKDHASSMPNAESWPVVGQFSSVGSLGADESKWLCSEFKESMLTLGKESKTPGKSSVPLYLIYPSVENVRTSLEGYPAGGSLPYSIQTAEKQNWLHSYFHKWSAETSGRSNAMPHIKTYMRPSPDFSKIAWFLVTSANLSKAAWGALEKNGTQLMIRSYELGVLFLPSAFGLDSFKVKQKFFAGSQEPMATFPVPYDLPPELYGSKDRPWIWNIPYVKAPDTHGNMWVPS
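Tdp1 1 nM final; 15 min RT w/ cpd; substrate 15 nM, 5 min; beads 10 ug/ml, 10 min; AlphaScreen read. Neg ctrl: no enzyme.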
HepG2 viability: counter-screen for TGF-b inhibitors: cytotoxicity in HepG2 cells | HepG2 CAGA-GFP viability, ATP luminescence, 18 h | Potency, µM (series often up to 46.1 µM), for the others: at the top dose activity change, negative = cytotoxicity, actives largely listed as cytotoxic | hit rate 0.76% among 410,000; further: potency means the concentration at half of the fitted maximal effect
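HepG2 CAGA-GFP cells (1000/well, DMEM with 1% FBS) received compound, then TGF-beta at 500 pg/mL final, and were incubated 18 hours at 37 degrees C. Viability was read by CellTiter-Glo luminescence. Media-only wells were set as complete cell-killing and DMSO as no toxicity.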
DT40 TDP1 CPT: DT40-hTDP1 cell growth loss with CPT; chicken DT40 Tdp1-/-;hTDP1 cells + 20 nM CPT, ATP luminescence, 48 h; Potency, µM (doses to about 46.2 µM), inactives show at the top dose activity change, negative = growth inhibition, hits mostly inhibitors; hit rate 12% among 420,000; AID 686979; further: potency means the concentration at half of the fitted maximal effect; on the % scale 0 is the no-effect control and ±100 the full control effect; nearly all actives have a fitted effect of over 55% in size
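Chicken DT40 Tdp1-/- cells stably complemented with human TDP1 were seeded at 400 cells/well in medium containing 20 nM camptothecin, exposed to pin-transferred compounds, and grown at 37 °C for at least 48 hr. Viability was read as ATP luminescence.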
IL-1B inflam inh: blocks inflammasome-driven IL-1 beta release; THP-1 LPS/ATP IL-1B secretion, AlphaLISA, 16 h; active compounds read low; activity change, % at 57.5 µM; hit rate 4.7% among 360,000; AID 743279; in the data active means activity change below about -50%; inconclusive means mostly about -30% to -49%; further: on the % scale 0 is the no-effect control and ±100 the full control effect
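THP-1 cells pretreated 1 hr with compounds (up to 57.5 uM final), then stimulated with LPS (250 ng/mL final) plus ATP (1.25 mM final); secreted IL-1B measured by AlphaLISA after 16 hr, decreased signal indicating inhibition.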
TDP1 cell noCPT: qHTS for Inhibitors of human tyrosyl-DNA phosphodiesterase 1 (TDP1): qHTS in cells in absence of CPT; Potency, µM (highest dose often 46.2 µM), for the others: at the highest dose activity change, negative = growth inhibition, most hits filed as inhibitors; hit rate 15% among 420,000; DT40 Tdp1-/- hTDP1 cells, no CPT, ATP luminescence, 48 h; further: potency means the concentration at half of the fitted maximal effect; on the % scale 0 is the no-effect control and ±100 the full control effect; nearly all actives have a fitted effect of over 55% in size
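Chicken DT40 Tdp1-/- cells stably complemented with human TDP1 were seeded at 400 cells/well with DMSO in place of 20 nM camptothecin. After compound pinning, cells grew at least 48 hr at 37 °C; viability read by CellTiter-Glo luminescence.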
* hit, by the source's call; ? = inconclusive; nt = not tested or not shown; [ ] = another dose, or the depositor's remark. Unless noted, the call rests on the fitted dose curve; in most records, active means well fitted curve in the direction sought with a large enough effect; inconclusive means small, poorly fitted or top-dose-only effect, or another doubt; inactive means no such curve, though single readings can be large; an effect the other way counts as inactive or inconclusive.

SMILES	TGFb inhibitor	TDP1 inh	HepG2 viability	DT40 TDP1 CPT	IL-1B inflam inh	TDP1 cell noCPT
Cc1ccc(NC(=O)Cn2cc(C(=O)C3CCCCC3)c3ccccc32)c(C)c1	-11%	3%	2%	?	nt	?
CCc1nc2ccc(C(=O)N(C)CCCN(C)C)cn2c1N(C)CCCc1ccccc1	-2%	nt	-21%	?	-12	?
S=c1[nH]cnc2scc(-c3ccccc3)c12	-6%	8%	-17%	?	13	23µM*
CN(c1ccccc1)S(=O)(=O)c1ccc(Cl)c(C(=O)NCc2ccco2)c1	6%	1%	-5%	?	19	?
Cc1cc(C)c2[nH]c(=O)c(C(c3nnnn3Cc3ccc4c(c3)OCO4)N3CCC(C)CC3)cc2c1 (centres undefined)	2%	0%	-4%	?	-22	16µM*
O=C(NCc1ccc(Cl)cc1)C1CCN(S(=O)(=O)c2cc([N+](=O)[O-])ccc2Cl)CC1	?	2%	-29%	23µM*	-17	16µM*
COc1ccc(C(CC(=O)Nc2ccc(C)cn2)N2Cc3ccccc3C2=O)cc1OC (centres undefined)	4%	8%	-2%	-22%	nt	?
COc1ccc(CCNc2cc(C)nc3c(-c4ccccc4OC)cnn23)cc1OC	0%	nt	11%	?	-4	18µM*
Cc1ccc2[nH]c(=O)c3cc(C(=O)N(C)c4ccc(Br)cc4)sc3c2c1	-3%	-1%	-20%	3.7µM*	nt	3.3µM*
CS(=O)(=O)N1CCC(C(=O)Nc2ccc(Cl)c(C(F)(F)F)c2)CC1	-4%	4%	-30%	?	-11	23µM*
CN(Cc1ccco1)c1nc(-c2cccc(C#N)c2)nc2ccccc12	nt	9%[56.1 µM]	nt	?	nt	?
COC(=O)[C@@]1(Cc2ccccc2)[C@H]2c3cc(C(=O)N4CCCC4)n(Cc4c(CO)[nH]cc(C)c4=O)c3C[C@H]2CN1C(=O)c1ccccc1	nt	12%	nt	nt	nt	nt
O=C(CCCSc1nc2ccccc2[nH]1)NCc1ccccc1F	-7%	3%	-3%	?	-13	21µM*
Nc1cc(Nc2ccc(Br)cc2)nc(N)n1	-6%	7%	2%	-26%	-71*	?
O=[N+]([O-])c1nn(-c2ccc(Cl)cc2)n(O)c1=NCc1cccnc1	3%	-5%	3%	8.2µM*	8	10µM*
CCc1ccc(NC(=O)CC2C(=O)N(c3ccc(OC)cc3)C(=O)N2Cc2cccs2)cc1 (centres undefined)	-8%	-3%	-9%	?	nt	?
COc1ccc(-c2nc(CN3CCC(C(=O)NC4CCCC4)CC3)c(C)o2)cc1OC	3%	3%	1%	-5%	36	0%
OCC1(Cc2cccc(Cl)c2)CCCN(Cc2ccc(F)c(F)c2)C1 (centres undefined)	-18%	nt	-1%	23µM*	-55*	?
Cc1ccc2c(c1)C=CC(C)N2C(=O)c1ccccc1 (centres undefined)	-3%	-2%	0%	?	41	16µM*
NCCCNc1ccc([N+](=O)[O-])cc1C(F)(F)F	35%	-2%	0%	-6%	-51*	13µM*
COc1ccc(OC)c(NC(=O)CSc2n[nH]c(-c3cccnc3)n2)c1	-20%	2%[0.0935 µM]	-1%	-14%	74	-24%
Oc1ccc(Br)c(CN2CCN(c3ncc(Cc4ccccc4)cn3)CC2)c1	nt	nt	nt	?	-19	?
Cc1cccc(NS(=O)(=O)c2ccc(NC(=O)N3CCCC3)cc2)c1	0%	7%	16%	-11%	nt	-10%
COc1cc(NC(=O)CN2CCCN(S(=O)(=O)c3ccc(F)cc3)CC2)cc(OC)c1	?	8%	6%	?	nt	?
CCOc1ccc(S(=O)(=O)N2CCN(C(=O)c3cc4c(s3)CCCC4)CC2)cc1	-18%	2%	4%	16µM*	-3	?
N=c1oc2ccc(Br)cc2cc1C(=O)NC1CCCCCC1	5%	2%	5%	16µM*	-23	9.2µM*
